# Data taken from PubChem BioAssay AID588742 (Southern Research Specialized Biocontainment Screening …, 2011).
# Hit rate of the full screen: of about 1,800 compounds, about 410 (23%) were called active. No rule for the calls is given here. The list is a sample of the results. Results with a measured potency or affinity are listed apart.
# Experiment: viability of Vero cells under compound – cytotoxicity control for flavivirus capping enzyme inhibitors (AID 588742)
# Conditions: cytotoxicity counter-screen; series mostly up to 40 µM
row,Structure (SMILES),outcome
1,O=[N+]([O-])c1ccc(Cl)c2c1C1C=CCC1C(c1ccccn1)N2 (stereo not given),inactive
2,Cc1c(OCC(=O)NCCCN2CCCC2=O)ccc2c3c(c(=O)oc12)CCCC3,inactive
3,Cc1cc(=O)c2c(o1)C(=O)c1occc1C2=O,inactive
4,C/C(=C/CCC(C)[C@H]1CC[C@@]2(C)C3=C(CC[C@]12C)[C@@]1(C)CCC(=O)C(C)(C)[C@@H]1CC3)C(=O)O (stereo not given in full),inactive
5,CCOc1cc(C2CC(=O)N3CN(C4CCCCC4)CSC3=C2C#N)ccc1O (stereo not given),inactive
6,N#CC1=C(N)N(c2ccc(Br)cc2)C2=C(C(=O)CCC2)C1c1cccnc1 (stereo not given),inactive
7,Cc1[nH]n(-c2ccccc2)c(=O)c1N=Nc1ccccc1C(=O)O,inactive
8,COc1cc(/C=C2/C(=O)NN(c3cccc(C)c3)C2=O)cc([N+](=O)[O-])c1O,inactive
9,COc1cc(/C=C2\S/C(=N/S(=O)(=O)c3ccccc3)NC2=O)c([N+](=O)[O-])cc1OC,inactive
10,COc1cc(/C=C2/C(=O)NN(c3ccc(F)cc3)C2=O)cc([N+](=O)[O-])c1O,inactive
11,O=C(O)CN1C(=O)/C(=C2\SC(=S)N(C(Cc3ccccc3)C(=O)O)C2=O)c2ccccc21 (stereo not given),inactive
12,O=C(O)c1cnn2c(C(F)(F)F)cc(-c3ccccc3)nc12,inactive
13,O=C1Nc2ccc(Cl)cc2C12Nc1ccccc1-c1nnc(SCc3ccccc3F)nc1O2 (stereo not given),inactive
14,Cc1csc(N/N=C/c2ccc(O)c([N+](=O)[O-])c2)n1,inactive
15,Cc1cc(O)c(C(C)C)cc1N=Cc1ccccc1[N+](=O)[O-],inactive
16,Cc1ccc(S(=O)(=O)Nc2nc(-c3ccc(F)cc3)cs2)cc1,inactive
17,Cc1nc(COC(=O)c2cc(O)c3ccccc3c2O)cs1,inactive
18,CC(=O)c1cc(O)c2ccccc2c1O,inactive
19,NC(=O)COc1ccc(/C=C2\C(=O)ON=C2c2ccccc2)cc1,inactive
20,CC(=O)N1CCn2c3c(c(=O)c4cc(C)ccc42)CCC31 (stereo not given),inactive
21,O=C(O)c1ccc(Cl)c(S(=O)(=O)Nc2ccc(S(=O)(=O)Nc3cccc(Cl)c3)cc2)c1,inactive
22,Cc1ccc(C2C(C#N)=C(N)OC3=C2C(=O)CC(C)(C)C3)s1 (stereo not given),inactive

row,Structure (SMILES),outcome
1,Cc1ccc(SCc2[nH]nc3c2C(c2ccc(C)o2)C(C#N)=C(N)O3)cc1 (stereo not given),inactive
2,CCS(=O)(=O)c1nc(S(=O)(=O)c2ccc(C)cc2)c(N2CCCC2)s1,inactive
3,O=C(O)CC/C(=C\c1ccc(N2CCCC2)c([N+](=O)[O-])c1)c1nc2ccccc2s1,inactive
4,C=CCNc1cc(N2CCCC2)ccc1[N+](=O)[O-],inactive
5,COc1ccc(/C=C2/SC(=S)N(CC(=O)O)C2=O)cc1OCc1ccc(Cl)cc1,inactive
6,COc1ccc(O)c(C(=O)c2cc(SCC(=O)O)c3nc4sc5c(c4c(=O)n3c2)CCCC5)c1,inactive
7,O=C(O)CSc1cc(C(=O)c2ccccc2O)cn2c(=O)c3c4c(sc3nc12)CCCC4,inactive
8,O=C(CNc1ccc2ccccc2c1)N/N=C/c1ccncc1,inactive
9,CN(C)c1cccc(C(=O)OC(C(=O)Nc2ccc([N+](=O)[O-])cc2Br)c2ccccc2)c1 (stereo not given),inactive
10,CC1=NN(C(=S)Nc2ccccc2)C(c2ccccc2)C1 (stereo not given),inactive
11,Cc1cccc(C2C3=C(Nc4[nH]n(-c5ccccc5)c(=O)c42)c2ccccc2C3=O)c1 (stereo not given),inactive
12,COc1cc(N2CCCC2)c(OC)cc1C=O,inactive
13,COc1ccc(S(=O)(=O)CC(=O)c2cc3cccc(C)c3oc2=O)cc1,inactive
14,N#Cc1c(SC(C(=O)O)c2ccccc2)nc2c(c1-c1cccs1)CCCC2 (stereo not given),inactive
15,CC1=NN(c2nc(-c3ccccc3)cs2)C(=O)C1,inactive
16,COc1cc(/C=C(\C#N)C(=O)Nc2ccccc2C(=O)O)cc(Cl)c1OC,inactive
17,COc1ccc2nc3ccccc3nc2c1N,inactive
18,COc1ccc2nc3cccc(OC)c3nc2c1,inactive
19,COc1cc(N=c2ssnc2Cl)c(OC)cc1Cl,inactive
20,O=C(O)/C(CC(=O)c1ccc(Cl)cc1)=N/Nc1ccc([N+](=O)[O-])cc1[N+](=O)[O-],inactive
21,O=C(c1ccc(NC(=O)C(c2ccccc2)c2ccccc2)cc1)c1ccc(C(=O)O)c(C(=O)O)c1,inactive
22,COc1ccccc1/C=C1/C(=O)N(c2ccccc2)N=C1C,inactive

row,Structure (SMILES),outcome
1,CC1=NN(c2ccccc2)C(=O)/C1=C/c1cccs1,inactive
2,CC(=O)CSc1nsc(SCC(C)=O)c1C#N,inactive
3,C=CCOc1ccccc1OCC(O)CNC(C)C (stereo not given),inactive
4,O=C(CN1C(=O)/C(=C2/SC(=S)N(CCS(=O)(=O)O)C2=O)c2ccccc21)Nc1cccc(C(F)(F)F)c1,inactive
5,O=[N+]([O-])c1cc(-c2ccccc2)cc([N+](=O)[O-])c1O,inactive
6,Cc1oc2cc([N+](=O)[O-])c(O)c([N+](=O)[O-])c2c1C(=O)c1ccc(Br)cc1,inactive
7,CC(CNC(=O)CN1C(=O)COc2ccc(S(=O)(=O)N3CCCCC3)cc21)c1ccccc1 (stereo not given),inactive
8,COc1ccc(-c2ccc(CCC(=O)O)o2)cc1,inactive
9,COC(=O)CCC(=O)OC1(C)C(=O)C2=CN(C3CCCC3)C(c3ccc(OC)cc3)=CC2=C(Br)C1=O (stereo not given),inactive
10,Cc1ccc(C(=O)/C=C/C(=O)O)cc1,inactive
11,O=C(O)/C=C/C(=O)c1ccc(O)cc1,inactive
12,O=C(O)c1[nH]c2ccccc2c1C(c1cc(Br)ccc1O)c1c(C(=O)O)[nH]c2ccccc12,inactive
13,Cc1ccc(NCc2cccnc2)c(Br)c1,inactive
14,O=C(CC(Nc1cccc(Cl)c1Cl)C(=O)O)c1ccccc1 (stereo not given),inactive
15,COc1ccc(C(C2C(=O)CC(C)(C)CC2=O)C2C(=O)CC(C)(C)CC2=O)cc1,inactive
16,CCOC(=O)c1c(C)oc2c1c(CN1CCN(C(=O)OCC)CC1)c(O)c1ccccc12,inactive
17,O=C(O)CN1C(=O)C=CC1=O,inactive
18,CCOC(=O)c1c(NC(=O)C2C3C=CC(C3)C2C(=O)O)sc2c1CCC(CC)C2 (stereo not given),inactive
19,Cc1ccc(/C=C2\SC(=S)N(C(Cc3ccccc3)C(=O)O)C2=O)cc1 (stereo not given),inactive
20,CCOC(=O)C1=C(C)NC2=C(C(=O)C(C(=O)OCC)C(c3ccco3)C2)C1c1ccccn1 (stereo not given),inactive
21,Cc1ccc(C(=O)N/N=C/c2ccc(-c3ccc(Br)cc3[N+](=O)[O-])o2)o1,inactive
